# Assay results as given in PubChem BioAssay (NCATS).
# Inconclusive results are not listed. Calls of active or inactive are those of the source. The call rests on the fitted dose curve; in most records, active means well fitted cell-killing curve with a large enough effect; inconclusive means small, poorly fitted or top-dose-only effect; inactive means flat fitted curve, though single readings scatter.
# Assay: Cell Viability - LYMP2-013 (AID 970); further: nearly all actives have a fitted effect of over 55% in size;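 on activity change, negative = cytotoxic: 0% = DMSO only and full inhibition = tetraoctylammonium bromide control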
# Conditions: LYMP2-013 lymphoblastoid cells viability; series mostly up to 92.2 µM; activity change, negative = cytotoxic: at the top concentration
# From the text: NIH Chemical Genomics Center [NCGC]
# NIH Molecular Libraries Screening Centers Network [MLSCN]
# National Institutes of Environmental Health Sciences [NIEHS]
# National Toxicology Program [NTP]
# We have developed a 1536-well cell-based assay for quantitative high throughput screening (qHTS) against a number of cell lines to determine in vitro cytotoxicity of small molecules. This particular assay uses a human lymphoblastoid cell line (LYMP2-013) purchased from Coriell Institute for Medical Research.
# NCGC Assay Protocol Summary:
# The CellTiter-Glo luminescent cell viability assay (Promega) is a homogeneous method to measure the number of viable cells in culture. The end point readout of this assay is based on quantitation of intracellular ATP, an indicator of metabolic activity, using the luciferase reaction. Luciferase catalyzes the oxidation of beetle Luciferin to oxyluciferin and light in the presence of ATP. The luminescent signal is proportional to amount of ATP present.
# Using the CellTiter-Glo luminescent cell viability assay, the amount of cellular ATP was measured in the lymphoblastoid cell line with complete culture medium following compound treatment for 24 hours. The assay was performed in opaque white Kalypsys 1536-well plates. In the screen, tetraoctylammonium bromide was used as positive control. Library compounds were measured for their ability to cause acute toxicity in the cell line, as reflected by a decrease in intracellular ATP levels, in a concentration-dependent manner. […] AC50 values were determined from concentration-response data modeled with the standard Hill equation.
# qHTS protocol for CellTiter Glo lymphoblastoid cellular assay
# [Step] [Parameter] [Value] [Description]
# 1. Reagent; 5 uL; 2500 lymphoblastoid cells/well
# 2. Time; 5 hr; 37 C incubation
# 4. Controls; 23 nL; Tetraoctylammonium bromide 6.4pM to 92 uM
# 5. Time; 24 hr; 37 C incubation
# 6. Reagent; 5 uL; CellTiter Glo reagent
# 7. Time; 30 min; Room Temperature
# 8. Detection; Luminescence; Viewlux plate reader
# Keywords: cell viability, cytotoxicity, lymphoblastoid cell line, luminescence, NTPHTS, NTPHTS_NCGC, NIEHS, DSSTox, MLSMR, MLSCN, NIH Roadmap, qHTS, NCGC
# Potency means the concentration at half of the fitted maximal effect.
Structure (SMILES),"activity change, negative = cytotoxic",Potency
C=CC1CC=CCC1 (stereo not given),-6.97% (inactive),
C[N+](C)(C)Cc1ccccc1,-0.713% (inactive),
C=C(C)C#N,-17% (inactive),
COc1ccc(N)cc1,,inactive
Cc1cccc(C#N)c1,4.58% (inactive),
CCOc1ccc(N)cc1,-2.33% (inactive),
Nc1ccccc1Cl,-5.86% (inactive),
CCCC(=O)Cl,-1.02% (inactive),
O=C1C(Cl)=C(Cl)C(=O)C(Cl)=C1Cl,,31.6 µM (active)
C[C@H]1CCCC(=O)CCC/C=C/c2cc(O)cc(O)c2C(=O)O1,,inactive
CC(=O)[O-].CC(=O)[O-].O.O.O.[Pb+2],,inactive
Cc1ccccc1N,,inactive
CC(C)(C)OOC(C)(C)C,0.994% (inactive),
CCC[CH2][Sn]([Cl])([Cl])[Cl],-5.03% (inactive),
C=CCOC(C)=O,-19.2% (inactive),
C=CCOC(=O)c1ccccc1N,-5.02% (inactive),
Brc1ccc(Oc2cc(Br)c(Br)cc2Br)c(Br)c1,,inactive
CC(Cl)Cl,-3.16% (inactive),
C=C(C)C(=O)OCC1CO1 (stereo not given),-2.74% (inactive),
CCOP(=S)(OCC)SCSC(C)(C)C,-3.74% (inactive),

Structure (SMILES),"activity change, negative = cytotoxic",Potency
OCC(Br)CBr (stereo not given),-1.09% (inactive),
COC1=CC(=O)OC(CCc2ccccc2)C1 (stereo not given),1.15% (inactive),
C[C@]12CC[C@H]3[C@@H](CCC4=CC(=O)CC[C@@]43C)[C@@H]1CC[C@@H]2O,-12.4% (inactive),
ClC(Cl)=C(Cl)C(Cl)=C(Cl)Cl,-24.6% (inactive),
ClC(Cl)(Cl)c1ccccc1,,inactive
COC1=CC(=O)O[C@@H](/C=C/c2ccc3c(c2)OCO3)C1,-16.8% (inactive),
Cc1ccc([N+](=O)[O-])cc1C,5.52% (inactive),
c1nc[nH]n1,-6.52% (inactive),
CC(C)(C)OO,,inactive
C=CCc1ccc2c(c1)OCO2,-6.48% (inactive),
COC(=O)NC(=S)Nc1ccccc1NC(=S)NC(=O)OC,-2.9% (inactive),
CCN(CC)c1ccccc1,-0.791% (inactive),
CCCCOCCOP(=O)(OCCOCCCC)OCCOCCCC,-8% (inactive),
CC(C)(c1ccccc1)c1ccc(O)cc1,-3.89% (inactive),
Clc1nc(Cl)nc(Nc2ccccc2Cl)n1,-5.29% (inactive),
ClC1=C(Cl)C2(Cl)C3C4CC(C5OC45)C3C1(Cl)C2(Cl)Cl (stereo not given),,39.8 µM (active)
O=NN(CCO)CCO,-1.18% (inactive),
NC(=S)Nc1ccccc1,,inactive
CCOP(=S)(OCC)Oc1ccc([N+](=O)[O-])cc1,,inactive
C1CCC2CCCCC2C1 (stereo not given),-2.78% (inactive),
